Test results taken from the supplement of paper PMC10849652.
Targets with a hit are over-represented here; the source holds about 8,800 in all. About 0.5% of all pairs of compound and target were hits. Values without a mark were called inactive.

Tests used:
Assay in all cases: log2 fold change, soluble protein after heating vs DMSO (PISA); higher = thermal stabilisation; K562 lysate, 10 uM; active = over 0.2 and 3.5 SD of the protein, either way, in both replicates (recomputed)
[1] = compound: C1=CC=C(C=C1)[C@H](COC2=CC3=C(C=C2)NC(=O)N3)NC(=O)C4=CC=CN(C4=O)CC5=CC(=C(C=C5)F)F
Procedure, shortened: (§1)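 The values are log-two fold changes in thermal stability compared with solvent controls and come from duplicates. They were obtained by TMTpro 16plex LC-MS/MS, with channel sums equalised, on the supernatant after 21,000xg for 90 min. That supernatant came from crude K562 extract at 1 mg/mL protein treated with 10 μM compound for 30 min, heated for 3 min across 48°C-58°C, pooled and brought to 0.5% NP-40 at 4°C.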

[2] = compound: CC1=C(SC2=C1C(=N[C@H](C3=NN=C(N32)C)CC(=O)N)C4=CC=C(C=C4)Cl)C
Procedure, shortened: as §1

[3] = compound: CC1=C2C(=CC=C1)N=C(N(C2=O)C3=CC=CC=C3C)CN4C=NC5=C(N=CN=C54)N
Procedure, shortened: as §1

[4] = compound: Cc1sc2c(c1C)C(c1ccc(Cl)cc1)=N[C@@H](CC(=O)OC(C)(C)C)c1nnc(C)n1-2
Procedure, shortened: as §1

[5] = compound: c1ccc([C@@H]2C[C@H]2NC2CCNCC2)cc1
Procedure, shortened: as §1

Chain of UniProt Q5T9A4 (Q5T9A4 whole entry, looked up): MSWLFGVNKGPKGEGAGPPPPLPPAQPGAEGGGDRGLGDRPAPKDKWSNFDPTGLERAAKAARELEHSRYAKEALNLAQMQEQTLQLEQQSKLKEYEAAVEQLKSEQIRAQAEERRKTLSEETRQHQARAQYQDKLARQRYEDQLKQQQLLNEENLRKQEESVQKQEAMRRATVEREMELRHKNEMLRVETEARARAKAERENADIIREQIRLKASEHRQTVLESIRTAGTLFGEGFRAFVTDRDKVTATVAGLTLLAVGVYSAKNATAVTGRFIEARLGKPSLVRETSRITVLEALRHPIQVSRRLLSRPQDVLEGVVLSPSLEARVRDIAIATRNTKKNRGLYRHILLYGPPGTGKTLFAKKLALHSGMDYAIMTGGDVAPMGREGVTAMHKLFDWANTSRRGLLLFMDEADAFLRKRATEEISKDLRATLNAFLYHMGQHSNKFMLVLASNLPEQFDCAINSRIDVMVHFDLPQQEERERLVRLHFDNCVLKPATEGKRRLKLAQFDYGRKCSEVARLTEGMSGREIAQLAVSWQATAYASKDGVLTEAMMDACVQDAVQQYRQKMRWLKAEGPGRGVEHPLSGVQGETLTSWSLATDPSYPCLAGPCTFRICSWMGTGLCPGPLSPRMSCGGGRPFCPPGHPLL
Chain of UniProt O60566 (O60566 whole entry, looked up): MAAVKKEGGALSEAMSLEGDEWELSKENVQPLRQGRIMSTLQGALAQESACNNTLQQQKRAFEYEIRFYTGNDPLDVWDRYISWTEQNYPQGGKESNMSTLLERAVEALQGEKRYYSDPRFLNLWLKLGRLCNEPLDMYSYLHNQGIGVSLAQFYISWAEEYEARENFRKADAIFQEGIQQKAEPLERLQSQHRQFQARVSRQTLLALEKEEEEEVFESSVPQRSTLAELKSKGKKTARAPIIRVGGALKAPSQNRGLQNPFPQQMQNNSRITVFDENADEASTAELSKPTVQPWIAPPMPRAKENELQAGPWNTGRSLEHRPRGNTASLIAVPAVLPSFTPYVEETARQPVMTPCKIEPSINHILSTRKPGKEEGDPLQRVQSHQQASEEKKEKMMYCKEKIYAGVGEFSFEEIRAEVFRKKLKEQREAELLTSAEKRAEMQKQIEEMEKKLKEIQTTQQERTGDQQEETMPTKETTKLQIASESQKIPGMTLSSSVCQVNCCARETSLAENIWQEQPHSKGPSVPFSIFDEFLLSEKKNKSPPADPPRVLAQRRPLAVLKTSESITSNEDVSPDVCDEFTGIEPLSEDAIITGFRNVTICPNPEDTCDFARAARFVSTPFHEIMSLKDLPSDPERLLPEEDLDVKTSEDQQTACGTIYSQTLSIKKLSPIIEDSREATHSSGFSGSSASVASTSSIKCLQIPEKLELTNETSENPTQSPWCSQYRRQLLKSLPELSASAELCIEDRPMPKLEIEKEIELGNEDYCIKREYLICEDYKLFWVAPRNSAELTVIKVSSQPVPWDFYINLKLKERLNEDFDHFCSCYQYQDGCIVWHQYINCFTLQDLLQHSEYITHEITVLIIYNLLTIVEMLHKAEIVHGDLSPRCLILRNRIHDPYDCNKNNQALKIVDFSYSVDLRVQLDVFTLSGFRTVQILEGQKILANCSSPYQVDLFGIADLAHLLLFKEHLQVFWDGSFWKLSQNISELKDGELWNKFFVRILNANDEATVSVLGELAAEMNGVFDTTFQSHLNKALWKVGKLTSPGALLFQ
Chain of UniProt Q9NW68 (Q9NW68 whole entry, looked up): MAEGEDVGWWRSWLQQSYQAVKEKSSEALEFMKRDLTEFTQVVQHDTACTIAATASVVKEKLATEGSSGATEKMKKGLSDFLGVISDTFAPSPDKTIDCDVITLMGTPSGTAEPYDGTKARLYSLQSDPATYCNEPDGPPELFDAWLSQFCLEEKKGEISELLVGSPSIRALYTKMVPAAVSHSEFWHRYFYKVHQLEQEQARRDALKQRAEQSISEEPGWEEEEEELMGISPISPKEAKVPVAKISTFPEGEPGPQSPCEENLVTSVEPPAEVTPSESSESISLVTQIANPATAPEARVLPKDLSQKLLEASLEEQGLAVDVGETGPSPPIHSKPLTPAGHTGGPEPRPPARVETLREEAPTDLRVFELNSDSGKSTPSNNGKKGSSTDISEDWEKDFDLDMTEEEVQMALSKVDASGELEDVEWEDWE
Chain of UniProt Q9BV29 (Q9BV29 whole entry, looked up): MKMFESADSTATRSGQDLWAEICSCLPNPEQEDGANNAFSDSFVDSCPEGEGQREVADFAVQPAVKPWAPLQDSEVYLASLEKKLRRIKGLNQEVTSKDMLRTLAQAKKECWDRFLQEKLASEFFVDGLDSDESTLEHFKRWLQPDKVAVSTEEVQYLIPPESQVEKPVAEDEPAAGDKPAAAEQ
Chain of UniProt P15313 (P15313 whole entry, looked up): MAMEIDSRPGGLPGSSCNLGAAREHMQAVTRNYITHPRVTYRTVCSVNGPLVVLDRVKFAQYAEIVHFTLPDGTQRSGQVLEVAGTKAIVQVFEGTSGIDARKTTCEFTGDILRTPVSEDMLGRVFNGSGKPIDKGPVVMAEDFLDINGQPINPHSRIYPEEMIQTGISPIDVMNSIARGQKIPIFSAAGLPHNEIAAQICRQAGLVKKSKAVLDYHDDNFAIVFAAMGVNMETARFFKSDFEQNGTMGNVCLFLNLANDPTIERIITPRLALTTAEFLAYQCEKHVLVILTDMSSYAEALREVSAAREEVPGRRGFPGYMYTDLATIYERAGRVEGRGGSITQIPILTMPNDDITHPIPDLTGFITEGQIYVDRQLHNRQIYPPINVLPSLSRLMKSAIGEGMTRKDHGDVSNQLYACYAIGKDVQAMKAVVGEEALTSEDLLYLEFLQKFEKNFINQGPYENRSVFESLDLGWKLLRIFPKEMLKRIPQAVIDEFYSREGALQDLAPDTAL
Chain of UniProt Q14004 (Q14004 whole entry, looked up): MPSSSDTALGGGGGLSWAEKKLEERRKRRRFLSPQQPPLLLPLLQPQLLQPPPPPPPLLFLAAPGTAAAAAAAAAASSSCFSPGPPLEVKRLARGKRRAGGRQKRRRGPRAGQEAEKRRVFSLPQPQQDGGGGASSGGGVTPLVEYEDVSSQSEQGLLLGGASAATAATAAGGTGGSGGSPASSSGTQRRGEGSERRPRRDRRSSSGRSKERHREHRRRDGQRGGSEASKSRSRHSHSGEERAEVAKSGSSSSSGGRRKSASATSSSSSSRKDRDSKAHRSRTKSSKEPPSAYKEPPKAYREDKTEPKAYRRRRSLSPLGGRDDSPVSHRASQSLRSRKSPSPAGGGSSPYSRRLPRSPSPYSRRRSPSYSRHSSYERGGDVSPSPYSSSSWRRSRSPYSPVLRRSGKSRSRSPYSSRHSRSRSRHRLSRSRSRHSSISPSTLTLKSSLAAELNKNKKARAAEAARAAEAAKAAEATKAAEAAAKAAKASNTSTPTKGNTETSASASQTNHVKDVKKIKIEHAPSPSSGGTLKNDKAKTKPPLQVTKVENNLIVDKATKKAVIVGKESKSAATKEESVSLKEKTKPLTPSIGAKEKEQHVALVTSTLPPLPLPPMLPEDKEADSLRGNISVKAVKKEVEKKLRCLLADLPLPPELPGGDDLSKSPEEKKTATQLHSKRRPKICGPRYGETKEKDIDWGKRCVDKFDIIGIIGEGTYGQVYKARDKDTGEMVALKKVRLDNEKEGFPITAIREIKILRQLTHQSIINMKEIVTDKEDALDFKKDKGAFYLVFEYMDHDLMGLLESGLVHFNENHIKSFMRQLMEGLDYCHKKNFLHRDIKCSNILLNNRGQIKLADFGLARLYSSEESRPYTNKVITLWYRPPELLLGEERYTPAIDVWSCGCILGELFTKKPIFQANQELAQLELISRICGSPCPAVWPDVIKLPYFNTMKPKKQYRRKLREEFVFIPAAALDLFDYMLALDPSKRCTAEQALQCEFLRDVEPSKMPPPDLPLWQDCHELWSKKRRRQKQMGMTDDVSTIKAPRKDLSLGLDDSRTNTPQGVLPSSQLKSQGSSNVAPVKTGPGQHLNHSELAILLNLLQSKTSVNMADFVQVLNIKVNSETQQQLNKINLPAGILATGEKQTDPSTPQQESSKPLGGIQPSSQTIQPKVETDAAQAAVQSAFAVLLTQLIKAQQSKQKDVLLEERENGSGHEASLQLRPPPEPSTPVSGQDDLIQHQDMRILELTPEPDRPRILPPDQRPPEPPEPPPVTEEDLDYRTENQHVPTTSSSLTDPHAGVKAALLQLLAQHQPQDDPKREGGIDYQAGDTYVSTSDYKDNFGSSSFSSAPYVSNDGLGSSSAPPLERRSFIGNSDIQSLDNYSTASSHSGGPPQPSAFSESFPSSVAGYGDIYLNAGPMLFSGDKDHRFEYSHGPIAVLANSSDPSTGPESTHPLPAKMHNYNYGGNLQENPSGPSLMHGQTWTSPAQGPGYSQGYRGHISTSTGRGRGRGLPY
Chain of UniProt P16152 (P16152 whole entry, looked up): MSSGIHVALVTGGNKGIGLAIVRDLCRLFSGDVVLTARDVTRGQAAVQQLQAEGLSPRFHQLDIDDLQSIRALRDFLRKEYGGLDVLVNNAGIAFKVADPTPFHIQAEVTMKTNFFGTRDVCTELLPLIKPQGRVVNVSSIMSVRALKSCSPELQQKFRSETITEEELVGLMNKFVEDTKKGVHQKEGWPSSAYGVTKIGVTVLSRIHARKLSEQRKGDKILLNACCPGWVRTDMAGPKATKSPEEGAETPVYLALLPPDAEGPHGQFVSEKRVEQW
Chain of UniProt Q8NBU5 (Q8NBU5 whole entry, looked up): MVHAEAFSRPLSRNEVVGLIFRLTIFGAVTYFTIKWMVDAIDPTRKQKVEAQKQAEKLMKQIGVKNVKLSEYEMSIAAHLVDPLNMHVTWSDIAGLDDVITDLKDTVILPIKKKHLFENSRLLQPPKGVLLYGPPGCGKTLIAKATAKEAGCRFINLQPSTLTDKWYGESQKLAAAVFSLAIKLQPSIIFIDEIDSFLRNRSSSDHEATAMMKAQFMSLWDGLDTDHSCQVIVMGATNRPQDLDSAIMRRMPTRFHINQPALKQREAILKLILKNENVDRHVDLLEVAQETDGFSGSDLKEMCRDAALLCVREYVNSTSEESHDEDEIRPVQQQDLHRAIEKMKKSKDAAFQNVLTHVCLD

| Target | log2 fold change [1] | log2 fold change [2] | log2 fold change [3] | log2 fold change [4] | log2 fold change [5] |
| --- | --- | --- | --- | --- | --- |
| BRD4 (UniProt O60885) | 0.022 | 0.868 (active) | 0.003 | 0.415 (active) | -0.015 |
| C18orf25 (UniProt Q96B23) | 0.013 | -0.035 | 0.043 | 0.017 | -0.033 |
| AURKAIP1 (UniProt Q9NWT8) | 0.05 | 0.032 | -0.014 | 0.024 | 0.034 |
| CCDC32 isoform 2 (UniProt Q9BV29) | -0.132 | -0.103 | -0.058 | 0.015 | -0.109 |
| CCDC51 (UniProt Q96ER9) | -0.063 | 0.023 | -0.029 | 0.014 | 0.157 |
| CDKN2AIP (UniProt Q9NXV6) | 0.01 | 0.024 | 0.027 | -0.041 | -0.013 |
| CBR1 (UniProt P16152) | 0.03 | -0.004 | 0.013 | -0.021 | -0.056 |
| CD63 (UniProt P08962) | 0.006 | 0.001 | -0.008 | -0.13 | -0.242 |
| BRAT1 (UniProt Q6PJG6) | -0.043 | -0.005 | 0.027 | 0.005 | 0.003 |
| CARS isoform 3 (UniProt P49589) | -0.026 | 0.014 | 0.007 | 0.035 | 0.03 |
| ATP6V1B1 (UniProt P15313) | 0.023 | 0.004 | 0.004 | -0.023 | -0.157 |
| ATG13 isoform 2 (UniProt O75143) | 0.001 | 0.026 | 0.055 | 0.045 | -0.166 |
| BTAF1 (UniProt O14981) | 0.013 | 0 | -0.005 | 0.04 | -0.02 |
| ATRIP (UniProt Q8WXE1) | -0.042 | -0.02 | -0.056 | -0.032 | 0.093 |
| CCNB2 (UniProt O95067) | -0.005 | 0.026 | 0.047 | 0.048 | 0.033 |
| CAD (UniProt P27708) | -0.011 | 0.009 | 0.003 | 0.022 | 0.002 |
| CAMKK1 isoform 2 (UniProt Q8N5S9) | 0.006 | 0.03 | 0.011 | 0.071 | -0.103 |
| CAPNS1 (UniProt P04632) | 0 | -0.041 | -0.067 | 0.057 | -0.014 |
| CHCHD4 isoform 2 (UniProt Q8N4Q1) | 0.04 | -0.076 | -0.101 | -0.189 | -0.168 |
| CDC25C (UniProt P30307) | 0.018 | -0.011 | 0.023 | 0.07 | 0.027 |
| CDK1 (UniProt P06493) | 0.037 | -0.009 | 0.042 | 0.021 | 0.018 |
| BPHL (UniProt Q86WA6) | 0.284 | 0.038 | -0.028 | 0.158 | 0.014 |
| BCR (UniProt P11274) | -0.03 | 0.005 | -0.014 | 0.007 | 0.027 |
| ATAD3B (UniProt Q5T9A4) | 0.082 | -0.033 | -0.021 | 0.047 | 0.172 |
| BNIP1 (UniProt Q12981) | 0.021 | -0.051 | 0.001 | 0.018 | 0.149 |
| CDCA8 (UniProt Q53HL2) | 0.038 | 0.037 | -0.213 | -0.048 | 0.104 |
| CCNK isoform 4 (UniProt O75909) | -0.018 | -0.045 | -0.026 | -0.047 | -0.175 |

| Target | log2 fold change [1] | log2 fold change [2] | log2 fold change [3] | log2 fold change [4] | log2 fold change [5] |
| --- | --- | --- | --- | --- | --- |
| CCDC85B (UniProt Q15834) | -0.033 | -0.132 | 0.08 | -0.04 | -0.034 |
| C18orf32 (UniProt Q8TCD1) | 0.039 | 0.004 | -0.245 | -0.028 | 0.076 |
| ATP13A1 (UniProt Q9HD20) | 0.006 | -0.001 | 0.079 | 0.064 | 0.03 |
| BCKDHB (UniProt P21953) | 0.027 | 0.023 | 0.09 | 0.074 | 0.119 |
| ATG4B (UniProt Q9Y4P1) | 0.004 | 0.034 | 0.017 | -0.002 | 0.051 |
| BSDC1 (UniProt Q9NW68) | 0.155 | -0.025 | 0.021 | -0.004 | -0.026 |
| CALM2 (UniProt P0DP24) | -0.07 | -0.177 | 0.009 | -0.088 | -0.001 |
| ATP6V0A2 (UniProt Q9Y487) | -0.011 | -0.017 | 0.026 | -0.015 | -0.114 |
| CDC40 (UniProt O60508) | 0.036 | 0.003 | -0.099 | 0.099 | -0.03 |
| CEP120 (UniProt Q8N960) | -0.074 | 0.097 | 0.145 | -0.169 | 0.184 |
| CFDP1 (UniProt Q9UEE9) | 0.051 | -0.03 | -0.017 | -0.03 | -0.124 |
| CES2 isoform 4 (UniProt O00748) | 0.129 | 0.159 | -0.089 | 0.093 | -0.07 |
| BET1 (UniProt O15155) | -0.053 | 0.013 | 0.032 | 0.038 | 0.009 |
| CHD5 (UniProt Q8TDI0) | -0.039 | 0.003 | -0.002 | 0.085 | 0.032 |
| CCNB1 (UniProt P14635) | -0.019 | 0.063 | 0.038 | -0.032 | 0.036 |
| CDK5 (UniProt Q00535) | -0.01 | -0.03 | -0.021 | 0.002 | -0.02 |
| C8orf37 (UniProt Q96NL8) | 0.072 | -0.08 | -0.094 | -0.008 | 0.141 |
| CAMK2G isoform 8 (UniProt Q13555) | 0.048 | -0.063 | -0.053 | -0.007 | -0.037 |
| CDK13 (UniProt Q14004) | -0.091 | -0.031 | -0.052 | 0.049 | 0.052 |
| CEP76 (UniProt Q8TAP6) | -0.009 | -0.01 | -0.043 | 0.002 | -0.027 |
| CASP9 (UniProt P55211) | 0.041 | -0.024 | 0.019 | -0.05 | -0.048 |
| ATAD1 (UniProt Q8NBU5) | -0.052 | 0.032 | -0.015 | -0.092 | 0.002 |
| CCAR2 (UniProt Q8N163) | 0.001 | 0.005 | -0.007 | 0.003 | 0.004 |
| CARD9 (UniProt Q9H257) | -0.039 | 0.065 | 0.023 | -0.009 | 0.035 |
| BUB1B isoform 3 (UniProt O60566) | -0.013 | -0.005 | 0.027 | -0.003 | 0.02 |
| CBX1 (UniProt P83916) | 0.031 | -0.03 | 0.032 | 0.009 | 0.13 |
